Only some compounds are listed: those with a hit (about 18% of all), similar ones and a draw of the others.
PLK1 PBD inh: qHTS for Inhibitors of PLK1-PDB (polo-like kinase 1 - polo-box domain): Primary Screen; Serine/threonine-protein kinase PLK1 (Homo sapiens), P53350; Plk1 PBD binding of FITC phosphopeptide, fluorescence polarization; Potency, µM, inactives show max response, negative = inhibition, actives largely listed as inhibitors; 360,000 tested, 2.8% active; AID 720504, 2013; further: series mostly up to about 57 µM; nearly all actives have a fitted effect of over 65% in size
Target sequence (P53350 whole entry, looked up, the tested form may be a part): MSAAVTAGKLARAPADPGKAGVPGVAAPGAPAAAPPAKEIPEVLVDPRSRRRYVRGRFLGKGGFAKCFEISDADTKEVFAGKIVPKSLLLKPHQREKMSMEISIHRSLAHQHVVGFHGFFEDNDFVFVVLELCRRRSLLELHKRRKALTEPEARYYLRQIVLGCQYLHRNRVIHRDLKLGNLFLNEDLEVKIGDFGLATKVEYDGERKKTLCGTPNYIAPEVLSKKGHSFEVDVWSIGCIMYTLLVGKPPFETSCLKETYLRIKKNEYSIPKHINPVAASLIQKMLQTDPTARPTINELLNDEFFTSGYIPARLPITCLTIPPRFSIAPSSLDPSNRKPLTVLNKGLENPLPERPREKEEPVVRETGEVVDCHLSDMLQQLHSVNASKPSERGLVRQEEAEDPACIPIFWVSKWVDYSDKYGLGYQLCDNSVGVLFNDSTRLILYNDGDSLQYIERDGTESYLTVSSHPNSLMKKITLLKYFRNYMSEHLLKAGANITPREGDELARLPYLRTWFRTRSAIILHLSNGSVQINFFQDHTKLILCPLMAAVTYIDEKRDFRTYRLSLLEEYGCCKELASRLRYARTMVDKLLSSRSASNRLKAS
VDR inh: Inhibitors of the vitamin D receptor (VDR): qHTS. Vitamin D3 receptor (Homo sapiens), P11473. VDR-SRC2-3 peptide fluorescence polarization, 2 h. Potency, µM, for inactives: max response, negative = inhibition, actives largely listed as inhibitors. 400,000 tested, 0.93% active. AID 504847, 2011
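Compounds are added to VDR with labelled SRC2-3 coactivator peptide and held 2 h at room temperature. Inhibition of the VDR–peptide interaction is then read as a change in fluorescence polarization.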
KAT2A inh: qHTS Assay for Inhibitors of GCN5L2; Histone acetyltransferase KAT2A (Homo sapiens), Q92830; GCN5L2 HAT assay, ThioGlo1 CoA-SH fluorescence; Potency, µM (highest dose often 58.9 µM), for inactives: at the top dose activity change, negative = inhibition, actives largely listed as inhibitors; 390,000 tested, 0.21% active; AID 504327, 2011
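Titration-based screen in which CoA formation is detected via maleimide probe ThioGlo1 (50uM) turning fluorescent on thiol reaction; substrates H3(1-25) 75uM and acetyl-CoA 70uM, GCN5L2 20nM, 20 min incubation at room temperature.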
TDP1 cell noCPT: qHTS for Inhibitors of human tyrosyl-DNA phosphodiesterase 1 (TDP1): qHTS in cells in absence of CPT | DT40 Tdp1-/- hTDP1 cells, no CPT, ATP luminescence, 48 h | Potency, µM (series often up to 46.2 µM), without a hit: top-dose activity change, negative = growth inhibition, usual class: inhibitors | 420,000 tested, 15% active | AID 686978, 2013; further: nearly all actives have a fitted effect of over 55% in size
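Seeded 400 DT40-hTDP1 cells/well (vehicle DMSO, no 20 nM CPT); pinned compounds; ≥48 hr at 37 °C; CellTiter-Glo luminescence as viability measure.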
TDP1 block: qHTS Assay for Inhibitors of Tyrosyl-DNA Phosphodiesterase (TDP1). Tyrosyl-DNA phosphodiesterase 1 (Homo sapiens), Q9NUW8. AID 485290, 2010. 350,000 tested, 0.28% active. recombinant TDP1, AlphaScreen DNA substrate cleavage. Potency, µM (top dose mostly 130 µM), inactives show at the top dose activity change, negative = inhibition, hits mostly inhibitors; further: nearly all actives have a fitted effect of over 40% in size
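Enzyme-compound mixtures sat 15 min at room temperature, followed by a 5 min reaction with 15 nM final substrate and 10 min with AlphaScreen beads. Recombinant human Tdp1 was used at 1 nM final.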
DT40 TDP1 CPT: qHTS for Inhibitors of human tyrosyl-DNA phosphodiesterase 1 (TDP1): qHTS in cells in presence of CPT; AID 686979, 2013; chicken DT40 Tdp1-/-;hTDP1 cells + 20 nM CPT, ATP luminescence, 48 h; 420,000 tested, 12% active; Potency, µM (doses to about 46.2 µM), without a hit: at the top dose activity change, negative = growth inhibition, hits mostly inhibitors; further: nearly all actives have a fitted effect of over 55% in size
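Cell growth measured by CellTiter-Glo luminescence after a minimum 48 h, 37 C compound exposure with 20 nM CPT in Tdp1-knockout DT40 cells stably expressing hTDP1, seeded 400/well; qHTS titration format.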
The depositor's hits bear a star. The call rests on the fitted dose curve; in most records, active means well fitted curve in the direction sought with a large enough effect; inconclusive means small, poorly fitted or top-dose-only effect, or another doubt; inactive means no such curve, though single readings can be large; an effect the other way counts as inactive or inconclusive. On the % scale 0 is the no-effect control and ±100 the full control effect; potency means the concentration at half of the fitted maximal effect.

Screening COC(=O)[C@@]1(Cc2ccccc2)[C@H]2c3cc(C(=O)N(C)C)n(Cc4ccc(OC)c(OC)c4)c3C[C@H]2CN1C(=O)c1ccccc1 returned TDP1 block 21%.
CCCCC(CC)CNC(=O)C(=O)c1ccccc1NC(C)=O (stereo not given) was read as PLK1 PBD inh -12%, VDR inh -12%, KAT2A inh -6%, TDP1 cell noCPT inconclusive, TDP1 block 5% and DT40 TDP1 CPT -11%.
Screening CCOc1ccc(NS(=O)(=O)c2ccc3c(c2)NC(=O)CCS3)cc1 returned VDR inh 2%, KAT2A inh 3%, TDP1 cell noCPT 12µM*, TDP1 block 3% and DT40 TDP1 CPT inconclusive.
Cc1ccc(CN2C(=O)c3ccccc3Sc3ccc(C(=O)NCc4ccco4)cc32)cc1 was read as VDR inh -10%, KAT2A inh -8%, TDP1 cell noCPT inconclusive, TDP1 block -3% and DT40 TDP1 CPT -21%.
Screening COc1ccc(Cl)cc1NC(=O)NCc1noc2ccccc12 returned VDR inh -8%, KAT2A inh -5%, TDP1 cell noCPT inconclusive, TDP1 block 3% and DT40 TDP1 CPT inconclusive.
For COc1ccccc1NS(=O)(=O)c1cccc(C(=O)N/N=C(\C)c2cccnc2)c1 the results were PLK1 PBD inh -6%, VDR inh -7%, KAT2A inh 3%, TDP1 cell noCPT 7%, TDP1 block 0% and DT40 TDP1 CPT -13%.
Screening COc1ccc(C2=CCCCCC2)cc1OC returned PLK1 PBD inh -4%, TDP1 cell noCPT 12µM* and DT40 TDP1 CPT inconclusive.
For CCN(Cc1ccccc1)C(=O)CN(c1ccc(OC)cc1)S(=O)(=O)c1c(C)nn(C)c1C the results were VDR inh 1%, KAT2A inh -3%, TDP1 cell noCPT inconclusive, TDP1 block -5% and DT40 TDP1 CPT 4%.
Screening CC(C)Cn1c(N)c(C(=O)COC(=O)CCc2nc3ccccc3s2)c(=O)n(C)c1=O returned PLK1 PBD inh 9%, VDR inh 6%, KAT2A inh -3%, TDP1 cell noCPT 15µM*, TDP1 block 1% and DT40 TDP1 CPT inconclusive.
`CCOC(=O)c1sc(NC(=S)NC(=O)c2ccccc2)c(C(=O)OCC)c1C` gave PLK1 PBD inh 4%, VDR inh -22%, KAT2A inh -2%, TDP1 cell noCPT inconclusive, TDP1 block 5% and DT40 TDP1 CPT inconclusive.
`COc1ccc(NS(=O)(=O)c2cc(NC(=O)Cc3cccs3)ccc2C)cc1` gave PLK1 PBD inh 2%, VDR inh -10%, KAT2A inh -5%, TDP1 cell noCPT -1%, TDP1 block 4% and DT40 TDP1 CPT 6%.
Screening CC(C)c1ccc(C2=CC(c3ccc(C(C)C)cc3)n3nnnc3N2)cc1 (stereo not given) returned VDR inh 9%, KAT2A inh 8%, TDP1 cell noCPT 15µM*, TDP1 block 4% and DT40 TDP1 CPT 15µM*.
Screening CS(=O)(=O)c1ccc(Nc2nc(C(N)Cc3ccc(Cl)cc3)cs2)cc1 (stereo not given) returned PLK1 PBD inh -9%, TDP1 cell noCPT 16µM* and DT40 TDP1 CPT 12µM*.

Compound activity (PubChem)
